Source: PubChem BioAssay (National Center for Advancing Translational Sciences (NCATS))
The list is not random: actives were taken first. Their share in the collection is about 1.9%.
ERK EGF block: EGF-driven ERK pathway inhibition | HEK293-V1b, EGF-stimulated phospho-ERK AlphaScreen | Potency, µM (titrated, usually from 11.5 µM), for inactives: at the top dose activity change, negative = inhibition, most hits filed as inhibitors | 0.41% of 130,000 active | AID 1454;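 also: plate controls were stimulated vehicle wells for no effect and unstimulated vehicle basal for full effect; nearly all actives have a fitted effect of over 55% in size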
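EGF-stimulated (25 nM, 5 min) phospho-ERK in HEK293 cells stably expressing V1b, cells pretreated 30 min with compound at 37C. Homogeneous AlphaScreen read on lysates.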
HttQ103 aggreg: inhibitors of mutant huntingtin aggregate formation in PC12 cells; PC12 HttQ103-GFP aggregates, Acumen cytometry, 40 h; Potency, µM (top dose mostly 46.1 µM), inactives show top-dose activity change, negative = inhibition, most hits filed as inhibitors; 1.1% of 220,000 active; AID 1688; also: % is scaled to controls: 0 for no effect and ±100 for the full control effect; nearly all actives have a fitted effect of over 60% in size
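Aggregate formation scored by laser-scanning cytometer (488 excitation, 500–530 emission) in lysed PC12 cells expressing Q103-GFP after 100 nM tebufenozide induction; library tested in dose series, with ATPLite reagent added in the multiplex.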
HTT ATP protect: protects HTT-Q103 PC12 cells, measured by ATP. PC12 HTT-Q103 induced, cytoprotection, ATP luminescence, 40 h. Potency, µM (highest dose often 56.4 µM), without a hit: cytoprotection (ATP increase), usual class: activators. 0.14% of 230,000 active. AID 1471; also: % of control where 0% means no effect; nearly all actives have a fitted effect of over 45% in size
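Cells were plated at 1500 per well in phenol red-free DMEM with 5% equine and 5% calf serum. Tebufenozide (100 nM final) and compounds were added, then ATPlite reagent, and luminescence was read.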
NPSR antag: neuropeptide S receptor (human) antagonism, cAMP; Potency, µM (top dose mostly 38.3 µM), for the others: top-dose activity change, negative = inhibition, usual class: inhibitors; 1% of 220,000 active; Q6W5P4; AID 1461; CHO-NPSR cells, cAMP TR-FRET, antagonist mode; also: % is scaled to controls: 0 for no effect and ±100 for the full control effect; nearly all actives have a fitted effect of over 50% in size
Target sequence (Q6W5P4 whole entry, looked up): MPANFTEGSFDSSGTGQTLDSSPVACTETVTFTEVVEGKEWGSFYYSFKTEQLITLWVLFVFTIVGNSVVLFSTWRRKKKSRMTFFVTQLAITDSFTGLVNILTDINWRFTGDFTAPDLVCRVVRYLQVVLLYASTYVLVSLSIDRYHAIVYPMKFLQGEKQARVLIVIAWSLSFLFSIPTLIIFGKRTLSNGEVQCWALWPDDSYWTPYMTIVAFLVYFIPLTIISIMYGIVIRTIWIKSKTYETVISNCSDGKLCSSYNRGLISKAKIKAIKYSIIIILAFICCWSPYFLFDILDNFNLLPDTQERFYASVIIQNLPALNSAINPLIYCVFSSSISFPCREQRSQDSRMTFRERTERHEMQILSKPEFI
IMPase Li cell: cell-permeable IMPase inhibitors with lithium potentiation. Potency, µM (series often up to 59.4 µM), for the others: at the highest dose activity, negative = IMPase inhibition, most hits filed as inhibitors. 0.35% of 210,000 active. CHO-M1 cells, IP1 TR-FRET (IP-One), carbachol + lithium;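 also: IP1 builds up when IMPase is blocked and the TR-FRET signal falls; plate controls were basal vehicle for no effect and high inhibitor control for full effect; nearly all actives have a fitted effect of over 50% in size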
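Lithium-sensitised IP1 accumulation assay; M1-expressing CHO cells treated 30 min at 37C with compound. Competitive antibody detection by time-resolved FRET followed a 10 min room-temperature lysis step.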
Starred values were filed as active, the others as inactive; ? = inconclusive; . = no result given; ! = not confirmed by another sample; [ ] = another dose, or the depositor's remark. Calls follow the shape of the dose curve; as a rule, active = well fitted curve in the direction sought with a large enough effect; inconclusive = small, poorly fitted or top-dose-only effect, or another doubt; inactive = no such curve, though single readings can be large; an effect the other way counts as inactive or inconclusive. Potency is read from the fitted curve at half-maximal effect.

SMILES	ERK EGF block	HttQ103 aggreg	HTT ATP protect	NPSR antag	IMPase Li cell
COc1ccc(CNc2ccnc(-c3ccc4c(c3)OCO4)n2)c(OC)c1	.	.	-25%	.	3%
CC(C)=CCSc1nnc([C@@H](NC(=O)OC(C)(C)C)C(C)C)o1	.	-15%	-8%	-12%[46.1 µM]	-2%[38.3 µM]
Cc1ccc(-c2noc(CSc3nnc(Cc4ccccc4)n3-c3ccc(Cl)cc3)n2)cc1	.	16µM*	0%	?	53%[38.3 µM]
CC(C)OC(=O)NCCOC(=O)Nc1cccc(Cl)c1	.	11µM*	22%[10 µM]	9%[46.1 µM]	13%[38.3 µM]
C[C@@H](NC(=O)c1nc[nH]c1C(=O)N[C@@H](Cc1ccccc1)C(=O)OCc1ccccc1)c1ccccc1	10%[57.5 µM]	5%[9.22 µM]	8%[10 µM]	-6%	3%
Cn1c(C[C@@H](O)c2nc3ccccc3n2C)nc2ccccc21	.	.	-8%[10 µM]	.	1%
COc1ccc2c(c1)O[C@@H](c1cccc(C(F)(F)F)c1)[C@H](OC(=O)Nc1ccc(C)c(Br)c1)C2=O	-7%	.	30%	.	-6%
Cc1ccc(-c2nc(CN3CCCCC3CCN3CCCC3=O)c(C)o2)o1 (centres undefined)	10%	24%[9.22 µM]	4µM*	-7%	14%
CCCOc1ccc(/C=N/Nc2ccccc2[N+](=O)[O-])c(OCCC)c1	11µM*	3%	-8%[10 µM]	-10%	2%
CC(=O)Oc1cc(C)c(OC(C)=O)c2ccccc12	.	?	-98%	.	.
CC(C)NC(=O)Cn1nnc(-c2ccc(Cl)cc2)n1	.	13µM*	-17%[10 µM]	5%[46.1 µM]	.
COc1cccc(O)c1O	?	.	.	.	48%
O=C(Nc1ccccc1)C1=C(c2ccccc2)S(=O)(=O)CCS1(=O)=O	3%	5µM*	-162%	?	22%
CC1=NNC(=O)/C1=C\c1cn(-c2ccccc2)nc1-c1ccc(Cl)cc1	.	?	-53%	2.5µM*	29%[38.3 µM]
CS(=O)(=O)c1ccc2nc(NC(=O)CCC(=O)c3cccs3)sc2c1	.	0.79µM*	-12%[10 µM]	-25%[46.1 µM]	4%[38.3 µM]
CN(C)c1ccnc2sc(C(=O)c3ccc(Br)cc3)c(N)c12	4%	6%	-40%	-17%	-5%
C[C@]12CC[C@H](O)CC1=CC[C@H]1[C@@H]2CC[C@@]2(C)C(N(CCO)CCO)CC[C@@H]12 (some centres undefined)	.	.	.	.	14%
Clc1ccc(C[n+]2cc(-c3ccccc3)n3c2CCCCC3)c(Cl)c1	-3%	11µM*	-48%[10 µM]	-29%	26%
CC(=O)Nc1ccc(NC(=O)CN(c2cc(Cl)ccc2Cl)S(C)(=O)=O)cc1	-4%	32µM*	-7%	11%	4%
COc1ccc(CNC(=O)C(c2cccs2)N(C(=O)c2csnn2)C2CC2)cc1 (centres undefined)	.	-11%	25µM*	-9%[46.1 µM]	-3%[38.3 µM]
O=c1c(O)c(-c2ccc(O)c(O)c2)oc2cc(O)ccc12	-1%	.	-24%[1.9 µM]	.	11µM*!
O[C@@H]1CC[C@H]2Cc3ccccc3N=C21	.	.	-14%	.	.
Cc1ccc2cc(N)ccc2n1	-9%	-16%[9.22 µM]	3%[10 µM]	12%	-5%
Cc1noc2ncnc(Sc3ccccc3Cl)c12	.	5µM*	-83%	-16%[46.1 µM]	29%[38.3 µM]
COc1cccc2cc(C(=O)NCc3ccco3)c(=Nc3ccc(C(=O)O)cc3)oc12	.	8%[1.84 µM]	12%	?	32%[38.3 µM]
SMILES	ERK EGF block	HttQ103 aggreg	HTT ATP protect	NPSR antag	IMPase Li cell
C/C=C/OC(=O)NC(c1cccc(C)c1)[C@@]1(C(=O)OCC)CCCC1=O (some centres undefined)	.	.	-10%[10 µM]	.	.
Cc1cccc(NC2=C(NCCO)C(=O)c3ccccc3C2=O)c1	?	-32%	23%[10 µM]	-36%	26%
O=C(Nc1ccc(Cl)c(S(=O)(=O)N2CCOCC2)c1)c1cc(-c2ccccn2)nc2ccccc12	-6%	-5%	19%[10 µM]	-21%	4%
Cc1cn(S(=O)(=O)c2ccc(Br)c3ccccc23)cn1	.	-32%	15%[10 µM]	1µM*	11µM*
CCN(CC)C(=O)CSc1nc2c(sc(=S)n2-c2ccccc2)c(=O)n1Cc1ccco1	.	2%[9.22 µM]	-32%	10µM*	10%[38.3 µM]
Cc1cc(C)cc(NC(=O)Cn2c(SCc3cc(C)ccc3C)nc3ccncc32)c1	9%	-12%	.	-21%	13%
COc1cccc(-c2ccc3ncnc(NCc4cnc(C)cn4)c3c2)c1	.	.	-95%	.	29%
Nc1c(S(=O)(=O)c2cccs2)c2nc3ccccc3nc2n1CC1CCCO1 (centres undefined)	.	0.0022µM*	.	-25%[46.1 µM]	24%[38.3 µM]
CN(C(=O)c1cccs1)c1ccc(OCC(=O)Nc2ccc(C(=O)O)cc2)cc1	8%[57.5 µM]	?	0.89µM*	9%	.
Nc1nc(N)nc(-c2ccc(Cl)cc2)n1	.	-5%[9.22 µM]	-21%	-9%[46.1 µM]	-9%[38.3 µM]
COc1ccc(C2C(Oc3ccccc3)C(=O)N2c2cc(C)ccc2C)cc1OC (centres undefined)	.	25%	-20%	?	22%[38.3 µM]
Cc1ccc(-n2c(N)c(C#N)c(-c3ccc(Cl)cc3)c(C#N)c2=O)cc1	.	-29%	-2%	?	28µM*
CCOc1ccc(Nc2nc3ccccc3n3nnnc23)cc1	.	-17%	8%	-15%[46.1 µM]	14%[38.3 µM]
COc1cc2nc3c(c([Si](C)(C)C(C)(C)C)c2cc1OC)Cn1c-3cccc1=O	6%	.	-30%	.	-10%
COC(=O)CCS(=O)(=O)c1nc(-c2ccccc2)cc(C(F)(F)F)n1	.	?	-15%	10µM*	44%[38.3 µM]
CCCCn1c(-c2nonc2N)nc2ccccc21	.	?	-60%[10 µM]	-3%[46.1 µM]	2%[38.3 µM]
COc1ccc(O)c(/C=N/Nc2nc(Nc3ccccc3)nc(-n3nc(C)cc3C)n2)c1	.	?	-78%[10 µM]	1.3µM*	1%[38.3 µM]
CCOC(=O)c1oc2ccc(S(=O)(=O)n3nc(-c4ccccc4)cc3N)cc2c1C	.	10µM*	-38%	-27%[46.1 µM]	7%[38.3 µM]
Cc1noc(C)c1-c1ccc2ncnc(N3CCC(C(=O)O)CC3)c2c1	.	.	-19%	.	-5%
COc1ccc(C(=O)NNC(=S)NC(=O)c2ccco2)cc1	.	20µM*	-46%	-25%[46.1 µM]	-8%[38.3 µM]
O=C(Nc1cccc(Br)c1)c1ccc(OC2CSC2)cc1	25µM*	?	-21%	-26%	22%
Cc1nc(N2CCN(Cc3ccccc3)CC2)nc2c1C(=O)CCC2	.	?	-15%[0.074 µM]	?	-16%
Cc1nc(NCc2ccccc2)c2nc(-c3ccccc3)n(CC(C)(C)CN(C)C)c2n1	7%	.	-28%	.	7%
Cc1cc(O)c2c(c1O)C(=O)C(O)=C(O)C2=O	-3%	.	-31%	.	33%
COc1cccc(Cn2nnc(C(=O)Nc3cc(C)ccc3OC)c2N)c1	.	8%	-4%	-26%[46.1 µM]	25µM*
O=[N+]([O-])c1ccc2ncnc(Nc3ccc4c(c3)OCCO4)c2c1	5%	14µM*	-62%	-19%	23%
N#C/C(=N\O)c1nc(-c2ccccc2)cs1	.	8.9µM*!	-7%	-7%[46.1 µM]	-7%[38.3 µM]
CC[C@H](C)[C@@H](NC(=O)O[C@@H]1C(=O)c2ccc(OC)cc2O[C@H]1c1ccc2c(c1)OCO2)C(=O)OC	-10%	.	-35%	.	12%
CC[C@]1(O)C[C@H]2CN(CCc3c([nH]c4ccccc34)[C@](C(=O)OC)(c3cc4c(cc3OC)N(C)[C@@H]3[C@](O)(C(=O)OC)[C@H](OC(C)=O)[C@]5(CC)C=CCN6CC[C@]43[C@@H]65)C2)C1	.	.	-52%[1.9 µM]	.	.
